SMILES strings stand for the structures. Results filed as inconclusive are left out. Entries that show only a call come without a potency. The source made the active and inactive calls. Calls come from the whole dose curve; as a rule, active = well fitted inhibition curve with a large enough effect; inconclusive = small, poorly fitted or top-dose-only effect; inactive = flat fitted curve, though single readings scatter.
Potency is the fitted concentration of half-maximal effect.

The test system of this experiment is ICS. The experiment is described as follows: qHTS profiling for inhibitors of Plasmodium falciparum proliferation (AID 504749). Note: nearly all actives have a fitted effect of over 60% in size. Particulars: P. falciparum in erythrocytes, SYBR Green DNA, 72 h; series mostly up to 28.7 µM. The gist of the method: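 Each compound contacts P. falciparum-infected red blood cells for 72 h at 37 C; lysis buffer (Tris, EDTA, saponin, Triton X, SYBR Green I) is added and fluorescence measured next morning; values normalized to controls.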
In general terms: In qHTS, concentration-response curves come from the screen itself.
Consider `S=C=Nc1ccc(N=C=S)cc1`, for which the Potency entry was “inactive”.

On to `N=C(N)n1cccn1`, for which the Potency result was “inactive”. To `Cc1cccc(C)c1NC(=O)NC1=CCCN1C` belongs “inactive”; to `Cc1cc(-c2ccc(N=Nc3ccc4c(S(=O)(=O)O)cc(S(=O)(=O)O)c(N)c4c3O)c(C)c2)ccc1N=Nc1ccc2c(S(=O)(=O)O)cc(S(=O)(=O)O)c(N)c2c1O`, “inactive”; to `O=P(O)(O)O`, “inactive”.

Turning to `CN(CCO)CC(O)Cn1cnc2c1c(=O)n(C)c(=O)n2C` (centres undefined) (tested in a mixture with another compound), the Potency result was “inactive”. Then `O=C(O)Cc1cc(I)c(Oc2ccc(O)c(I)c2)c(I)c1`, with “inactive”. To `COC1=C(OC)C(=O)C(C/C=C(\C)CC/C=C(\C)CC/C=C(\C)CC/C=C(\C)CC/C=C(\C)CC/C=C(\C)CC/C=C(\C)CC/C=C(\C)CC/C=C(\C)CCC=C(C)C)=C(C)C1=O` belongs “inactive”. Then `CN=C1C=CC(=C(c2ccc(N(C)C)cc2)c2ccc(N(C)C)cc2)C=C1`, with 398 nM (active); and `CCOc1ccc(S(=O)(=O)O)c2cccnc12`, with “inactive”; and `FC(F)(F)COCC(F)(F)F`, with “inactive”.

`O=C(O)[C@H]1C(=CCO)O[C@H]2CC(=O)N12`: the Potency result was “inactive”.

As to `CC1CC(O)CC(C)(C)C1` (centres undefined), the Potency entry was “inactive”.

On to `Cc1ncc(C[n+]2csc(CCOP(=O)(O)O)c2C)c(N)n1`, for which the Potency result is “inactive”.

With `CCCCO`, the Potency result is “inactive”.

Take `CCOC(=S)SSC(=S)OCC`: the Potency result was “inactive”. To `N[C@H](CC(=O)O)C(=O)O` belongs “inactive”. As to `CCC(C(=O)NC(N)=O)c1ccccc1` (centres undefined), the Potency result was “inactive”. To `CCN(CC)CCOC(=O)c1cccnc1` belongs “inactive”.

For `NC(=S)NS(=O)(=O)c1ccc(N)cc1`, the Potency entry is “inactive”. Then `COc1cc2c(cc1OC)[C@@H](Cc1cc(OC)c(OC)c(OC)c1)[N+](C)(CCCOC(=O)CC/C=C/CCC(=O)OCCC[N+]1(C)CCc3cc(OC)c(OC)cc3[C@H]1Cc1cc(OC)c(OC)c(OC)c1)CC2` (some centres undefined), with “inactive”. With `Cc1ncc(COP(=O)(O)O)c(CN)c1O`, the Potency entry was “inactive”. To `C[C@H](N)C(=O)N[C@@H](C)P(=O)(O)O` belongs “inactive”; to `CO[C@H]1C[C@@H]2CC[C@@H](C)[C@@](O)(O2)C(=O)C(=O)N2CCCC[C@H]2C(=O)O[C@H]([C@H](C)C[C@@H]2CC[C@@H](OC(=O)C(C)(CO)CO)[C@H](OC)C2)CC(=O)[C@H](C)/C=C(\C)[C@@H](O)[C@@H](OC)C(=O)[C@H](C)C[C@H](C)/C=C/C=C/C=C/1C`, “inactive”. Regarding `CC1=C(/C=C/C(C)=C/C=C/C(C)=C/C(=O)Oc2c(C)c(C)c3c(c2C)CC[C@@](C)(CCC[C@H](C)CCC[C@H](C)CCCC(C)C)O3)C(C)(C)CCC1`, the Potency result is “inactive”. To `CCCCCCCCCCCCCC(=O)OCC(COP(=O)([O-])OCC[N+](C)(C)C)OC(=O)CCCCCCCCCCCCC` (centres undefined) belongs “inactive”. Then `CC(C)c1ncc([N+](=O)[O-])n1C`, with “inactive”. To `NC(=O)[C@@H]1CCCN1C(=O)[C@H](Cc1cnc[nH]1)NC(=O)[C@@H]1CCC(=O)N1` belongs “inactive”. As for `Cc1ccccn1`, the Potency result is “inactive”. Then `Nc1nccs1`, with “inactive”; and `O=C(NCCNCC(O)COc1ccc(O)cc1)N1CCOCC1` (centres undefined), with “inactive”; and `CC(C)CCC[C@@H](C)[C@H]1CC[C@H]2[C@@H]3CC=C4C[C@@H](O)CC[C@]4(C)[C@H]3CC[C@]12C`, with “inactive”.

Regarding `CS(=O)(=O)OCC(O)C(O)COS(C)(=O)=O` (centres undefined), the Potency entry is “inactive”.

As for `NCC[C@H](O)C(=O)N[C@@H]1C[C@H](N)[C@@H](O[C@H]2O[C@H](CN)CC[C@H]2N)[C@H](O)[C@H]1O[C@H]1O[C@H](CO)[C@@H](O)[C@H](N)[C@H]1O`, the Potency entry is “inactive”.

Consider `OCC(O)CO`, for which the Potency result is “inactive”.

Take `CCOc1ccc(NC(=S)Nc2ccc(OCC)cc2)cc1`: the Potency entry was “inactive”.

With `CCOC(=O)c1cc(-c2ccccc2)nc2ccc(C)cc12`, the Potency entry is “inactive”. Then `OCl`, with “inactive”.

For `CCc1ncnc2cc(OC)c(OC)cc12`, the Potency result was “inactive”.

These data come from PubChem BioAssay (NCATS).
